# Hit rate of the full screen: of about 200,000 compounds, about 5,100 (2.5%) were called active.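 How the source made its calls: active means activation above the screen-wide mean activation plus 3 SD (cut at about 130% in these data); inactive means the rest.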 What follows is part of a selection rich in actives, with near analogues and random picks from the rest.
# Assay: potentiators of IFN-gamma driven STAT1 reporter – cell-based, HTS, luciferase reporter, primary screen (AID 932);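 further: raw ratio to IFN-gamma control signal so 100% means no change and 0% no light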
# Settings: NIH 3T3 STAT1-luciferase reporter, luminescence, at 5.5 µM, stronger effect = higher value, 100% = IFN-gamma alone, no compound
row,SMILES,activation (% of control)
1,CC(=O)Nc1ccc(S(=O)(=O)Nc2nc(-c3ccc(C(C)(C)C)cc3)cs2)cc1,99% (inactive)
2,CC(=O)c1cc(C#N)c(SCC(=O)C(C)(C)C)nc1C,140% (active)
3,CCC(=O)Nc1ccc(C(=O)N2CCN(C(=O)c3ccco3)CC2)cc1,99.8% (inactive)
4,O=C(Cc1nn[nH]n1)NCCC1=CCCCC1,94.3% (inactive)
5,O=C(NC1=NCCS1)[C@H](Cc1ccccc1)N1C(=O)c2ccccc2C1=O,107% (inactive)
6,COCCCNC(=S)N1CCCC(c2nc3cc(C)c(C)cc3[nH]2)C1 (stereo not given),140% (active)
7,COc1ccc(C)cc1NC(=O)CSc1nnc(CC(=O)Nc2ccccc2F)n1C,92.1% (inactive)
8,C/C(=N\OC(=O)c1ccccc1)c1c(C)nc2cc(C)ccn12,99.5% (inactive)
9,Cc1ccc(C(=O)OCc2nc(N)nc(Nc3ccccc3C)n2)cc1,96.8% (inactive)
10,O=c1c(-c2ccccc2)coc2c(CN3CCOCC3)c(O)ccc12,100% (inactive)
11,c1ccc2[nH]c(-c3nc4ccccc4[nH]3)nc2c1,146% (active)
12,COc1ccc(-n2nnnc2-c2nc3ccccc3s2)cc1,166% (active)
13,O=C(CCc1nc2ccccc2c(=O)[nH]1)OCC(=O)c1cccc(Cl)c1,93.7% (inactive)
14,Cc1ccc(C(=O)COc2cccc(NC(=O)c3ccco3)c2)cc1,93.6% (inactive)
15,CCc1nnc(NC(=O)Cc2cccs2)s1,98.1% (inactive)
16,OCCC1CN(Cc2cnc(-c3ccccc3)s2)CCN1CCc1ccccc1 (stereo not given),100% (inactive)
17,COc1ccc(CCn2ccc(O)c(Cc3ccc(Cl)cc3Cl)c2=O)cc1OC,92.6% (inactive)
18,CC(=O)Cc1nsc(NC(=O)c2csc3c2CCCC3)n1,102% (inactive)
19,Cc1nc(-c2ccccc2)sc1C(=O)/C=C/c1ccccc1,105% (inactive)
20,COC(=O)C1=C(N)Oc2c(oc(CO)cc2=O)C1c1c(F)cccc1Cl (stereo not given),95.5% (inactive)
21,CC(=O)NS(=O)(=O)c1ccc(NC(=O)C2C3C=CC(C3)C2C(=O)O)cc1 (stereo not given),99.5% (inactive)
22,CN1CCCC(OC(=O)COc2ccc(Br)cc2)C1 (stereo not given),101% (inactive)
23,CCCNC(=O)c1ccc(Cl)c(Cl)c1,98.4% (inactive)
24,Cc1nn(C)c(C)c1CN(C(=O)CCc1nnc(Cc2c[nH]c3ccccc23)o1)C(C)C,99.9% (inactive)
25,Cc1cc(N/C=C\C(=O)c2ccc(Cl)c(Cl)c2)no1,135% (active)

row,SMILES,activation (% of control)
1,CCN(CC)S(=O)(=O)c1ccc(NC(=O)c2cccnc2Cl)c(NC(=O)c2cccnc2Cl)c1,88.7% (inactive)
2,COC(=O)CSc1ccc2nnc(CCNS(=O)(=O)c3ccc(C)cc3)n2n1,96.4% (inactive)
3,CCc1nc(Nc2ccc3nccnc3c2)c2oc3ccccc3c2n1,98.2% (inactive)
4,Cc1ccc(Oc2cnn(-c3ccccc3)c(=O)c2Br)cc1,108% (inactive)
5,Cc1c(C(=O)NCc2ccccc2)cnn1-c1ccccc1,101% (inactive)
6,O=c1oc2ccccc2cc1-c1csc(Nc2ccc(O)cc2)n1,117% (inactive)
7,CCOC(=O)N1CCN(C(=S)Nc2ccc(C)cc2C)CC1,96.2% (inactive)
8,C/C(CC(=O)Nc1ccc(C)cc1C)=N\NC(=O)C(C)C,102% (inactive)
9,C=CS(=O)c1sc(Cl)c(N2CCOCC2)c1[N+](=O)[O-] (stereo not given),86.3% (inactive)
10,CN(C)CCN=c1cc(-c2ccccc2)oc2ccc(Cl)cc12,148% (active)
11,Cc1ccc(/C=C/C(=O)Nc2cc(S(=O)(=O)N3CCCCCC3)ccc2OCC(F)(F)F)o1,139% (active)
12,COCCn1c(C)cc(C2=NNC(=Nc3ccc(F)cc3)SC2)c1C,133% (active)
13,COc1cccc(/C=N/NC(=O)C(=O)N2CCCC2)c1,99% (inactive)
14,CC(=O)c1cccc(NC(=O)Nc2ccc(C)cc2)c1,118% (inactive)
15,O=C1CC(c2cccc(Cl)c2)CC(O)=C1C=Nc1ccccc1 (stereo not given),99.6% (inactive)
16,COc1ccc(Nc2nc(Cl)nc(NCc3ccco3)n2)cc1,104% (inactive)
17,CC(C)(C)OC(=O)N/N=C/c1ccc(C(=O)O)cc1,104% (inactive)
18,CCOC(=O)c1ccc(-c2ccc(C(=O)Nc3cccnc3)o2)cc1,132% (active)
19,O=C(NC1=NCCS1)c1ccc(Cl)s1,141% (active)
20,CC1=C(C(=O)N(C)C)C(c2ccccc2OC(F)F)NC(=O)N1 (stereo not given),104% (inactive)
21,COc1ccc(NC(=O)c2ccc(C#CC(C)(C)O)cc2)cc1,106% (inactive)
22,COC(C(=O)Nc1ccc(S(=O)(=O)Nc2ccc(C)c(C)c2)cc1)c1ccccc1 (stereo not given),108% (inactive)
23,CCCCCC(=O)Nc1ccc(-c2cn3cccnc3n2)cc1,103% (inactive)
24,CC(C)NC(=O)/C(C#N)=C\c1ccc(N(C)C)c(Br)c1,100% (inactive)
25,COc1ccc(N2CCN(C(=O)COc3ccc4c(C)cc(=O)oc4c3)CC2)cc1,93.8% (inactive)

row,SMILES,activation (% of control)
1,O=C(Nc1ccccc1)c1nnsc1S(=O)(=O)c1ccc(Cl)cc1,90% (inactive)
2,COc1ccc(NC(=O)c2ccc(OC)cc2)cc1,140% (active)
3,CCc1cc2c(=O)c(-c3nc4ccccc4n3C)c(CCCC(=O)O)oc2cc1OC(=O)C(C)(C)C,90.5% (inactive)
4,Cc1cc(Br)ccc1NC(=O)C1CCCO1 (stereo not given),107% (inactive)
5,Cc1nn(Cc2ccc(Cl)cc2)c(Cl)c1/C=N/NC(=O)c1cccnc1,94.4% (inactive)
6,Cc1cc(C(=O)NCCCc2ccccc2)no1,110% (inactive)
7,O=C(COC(=O)c1ccc2c(c1)OCCO2)NCc1ccccc1,101% (inactive)
8,Cc1ccc(N(C(=O)c2ccc(S(=O)(=O)N(C)C)cc2)C2C=CS(=O)(=O)C2)cc1 (stereo not given),96.7% (inactive)
9,Cc1nnnn1/C(=C\c1ccccc1)C(=O)OCC(=O)N1CC2(C)CC1CC(C)(C)C2 (stereo not given),99.2% (inactive)
10,Cc1cc(C2=NNC(=Nc3ccc(S(=O)(=O)N4CCOCC4)cc3)SC2)c(C)n1CC1CCCO1 (stereo not given),99.8% (inactive)
11,O=C(N/N=C/c1ccccn1)C12CC3CC(CC(C3)C1)C2,103% (inactive)
12,C=CCNC(=O)/C=C/c1ccc(C(C)C)cc1,120% (inactive)
13,Cc1cc(NC(=O)Nc2ccccc2[N+](=O)[O-])no1,114% (inactive)
14,COc1cc(OC)cc(-c2nnc(SCC(=O)Nc3ccc(C(=O)O)cc3)s2)c1,92.8% (inactive)
15,O=C(C1CCN(C2CCN(Cc3ccc4cc(F)ccc4n3)CC2)CC1)N1CCCC1,98.4% (inactive)
16,COc1ccc(-n2nc(C(=O)NCC(=O)Nc3cccc(C)n3)c3ccccc3c2=O)cc1,99.9% (inactive)
17,Cn1cccc1C(C#N)c1ccccc1C#N (stereo not given),100% (inactive)
18,O=C(O)CC1S/C(=N\N=C/c2ccccc2O)N(c2ccc(O)cc2)C1=O (stereo not given),102% (inactive)
19,CC(=O)c1cnc(SCC(=O)O)nc1C,108% (inactive)
20,O=C(CN1CCN(c2ccc(O)cc2)CC1)NC1CCCc2ccccc21 (stereo not given),101% (inactive)
21,CC(=O)Nc1ccc(Nc2c3ccccc3nc3ccccc23)cc1,137% (active)
22,Cc1ccc([N+](=O)[O-])c(OCCCNCC(C)O)c1 (stereo not given),101% (inactive)
23,Cc1ccccc1C(=O)Nc1ccc(N2CCCCCC2)cc1,141% (active)
24,CCOc1ccc2c(c1)C(c1ccc(C)cc1)=NNC(c1ccc(C)cc1)=N2,131% (active)
25,CCn1nnnc1SCC(=O)c1ccc(C)cc1C,145% (active)

row,SMILES,activation (% of control)
1,O=C(CSCc1ccccc1)N1CCc2ccccc21,138% (active)
2,O=C(c1ccc(F)cc1)N1CCCC(c2nc(-c3cccs3)no2)C1 (stereo not given),96.9% (inactive)
3,Cc1cc(C(=O)NNC(=S)Nc2ccccc2C)cs1,130% (active)
4,O=C(Cn1cc(C(F)(F)F)ccc1=O)N/N=C/c1ccc(Cl)cc1Cl,116% (inactive)
5,CCOC(=O)/C(C#N)=C/c1ccc(N2CCN(Cc3ccccc3)CC2)cc1,107% (inactive)
6,CC(Oc1ccccc1F)C(=O)NN (stereo not given),98% (inactive)
7,O=C(OCc1ccc([N+](=O)[O-])cc1)c1ccccn1,95.9% (inactive)
8,COC(=O)c1sc(NC(=O)c2ccc(OC)cc2OC)nc1C,75.1% (inactive)
9,O=C(NCc1cccnc1)c1cccc(-c2cc3ccccc3oc2=O)c1,97.6% (inactive)
10,CN=C(c1ccccc1)c1c(C)cccc1C,93.1% (inactive)
11,C=CCNc1cnn(-c2ccc(C)cc2)c(=O)c1Cl,134% (active)
12,C/C(=N/NC(=O)c1ccc(Br)o1)c1ccc(C)o1,112% (inactive)
13,COc1ccc(N2CCN(C(=S)Nc3ccc(S(N)(=O)=O)cc3)CC2)cc1,89.8% (inactive)
14,CC(=O)Nc1ccc(/C(C)=N/NC(=O)CN(c2ccccc2Br)S(C)(=O)=O)cc1,97.6% (inactive)
15,COc1cccc(NCCC(=O)c2cccc([N+](=O)[O-])c2)c1,116% (inactive)
16,CCCCCC(=O)Nc1ccc(S(=O)(=O)Nc2ccc(Cl)nn2)cc1,102% (inactive)
17,CN1CCN(c2ccc(NC(=O)c3ccc4c(c3)[nH]c(=O)n4Cc3ccc(F)cc3)cc2)CC1,98.7% (inactive)
18,COc1cccc(-n2nc(C(=O)N3CCN(Cc4ccccc4)CC3)c3ccccc3c2=O)c1,99.9% (inactive)
19,CN1C(=O)c2ccc(NC(=O)C3CCCCC3)cc2C1=O,99.6% (inactive)
20,CCC(=O)Oc1cccc(C(=O)Nc2ccc(-c3nnc(-c4ccco4)o3)cc2)c1,104% (inactive)
21,C/C(=N\NS(=O)(=O)c1ccc(Cl)cc1)c1ccc(NC(=O)c2ccco2)cc1,142% (active)
22,CC(C)(C)C1CCc2c(sc3nc(SCC(N)=O)nc(N)c23)C1 (stereo not given),123% (inactive)
23,COc1ccc(OCc2ccc(-c3nc4ccccc4c(=O)n3N)o2)cc1,127% (inactive)
24,Cc1cc(O)c(NC(=O)c2ccc(C)c([N+](=O)[O-])c2)cc1C,103% (inactive)
25,O=C(OCC(=O)N1CCCC1)c1ccco1,104% (inactive)

# From PubChem BioAssay AID932 (The Scripps Research Institute Molecular Screening Center, 2007)
